Experimental findings from PubChem BioAssay (NCI) are described below.

Test systems include SR leukemia; RPMI-8226 leukemia; OVCAR-8 ovarian; OVCAR-5 ovarian; OVCAR-4 ovarian; SK-OV-3 ovarian; IGROV1 ovarian; OVCAR-3 ovarian; HS 578T breast; NCI/ADR-RES ovarian.
Common to all, as to experiment: NCI-60 one-dose screen, 48 h (100 = growth as untreated, 0 = no growth, -100 = all killed)
What all share (conditions): 10 µM unless noted

Compounds without any hit were thinned out: in the full panel of roughly 83,000, 20% have a hit.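 Cell lines were cultured in 96-well plates, exposed to a single compound concentration, and assessed for percent growth 48 hours later.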 Values without a mark were called inactive. Active and inactive are the calls of the source. Rule for the calls: active = growth percent below 10; inactive = the rest.

Turning to `CC(C)CCCCCOC(=O)c1ccccc1SSc1ccccc1C(=O)OCCCCCC(C)C`, the growth in the assay with SR leukemia was 86.9%; in the assay on RPMI-8226 leukemia, 88.8%; in the assay on OVCAR-8 ovarian, 104%; in the assay with OVCAR-5 ovarian it was 106%; in the assay with OVCAR-4 ovarian, 109%; in the assay on SK-OV-3 ovarian, 108%. For the same compound, the growth is 116% with IGROV1 ovarian, 111% with OVCAR-3 ovarian, 104% in the assay with HS 578T breast and 107% with NCI/ADR-RES ovarian.
With `O=C(O)c1ccc(Br)nc1`, the growth in the assay on SR leukemia is 95.9%; in the assay on RPMI-8226 leukemia, 98.7%; with OVCAR-8 ovarian it was 98.3%; in the assay on OVCAR-5 ovarian, 86.1%; in the assay on OVCAR-4 ovarian, 98.6%; with SK-OV-3 ovarian, 92.3%. Also, the growth in the assay with IGROV1 ovarian was 107%; in the assay on OVCAR-3 ovarian, 102%; in the assay with HS 578T breast, 102%; in the assay on NCI/ADR-RES ovarian, 102%.
For `COc1ccc2c(c1)/C(=C1/S/C(=N/c3nnc(C)s3)NC1=O)C(=O)N2Cc1ccc(Br)cc1`, the growth is 55% in the assay with SR leukemia; 26.6% with RPMI-8226 leukemia; 38% with OVCAR-8 ovarian; 74.5% in the assay with OVCAR-5 ovarian; 40.1% with OVCAR-4 ovarian; 52.1% in the assay on SK-OV-3 ovarian. Also, the growth with IGROV1 ovarian was 40.9%; in the assay with OVCAR-3 ovarian, 28.7%; in the assay with HS 578T breast, 47.8%; with NCI/ADR-RES ovarian, 32.2%.
Consider `CC(=O)N1N=C(c2ccc(Cl)cc2)CC1c1cn(-c2ccccc2)nc1-c1ccc([N+](=O)[O-])cc1` (stereo not given), for which the growth in the assay with SR leukemia was 120%; in the assay on RPMI-8226 leukemia, 101%; in the assay with OVCAR-8 ovarian, 102%; in the assay with OVCAR-5 ovarian it was 94%; in the assay on OVCAR-4 ovarian it was 85.6%; in the assay with SK-OV-3 ovarian, 96.5%. Further, the growth in the assay on IGROV1 ovarian is 122%; in the assay with OVCAR-3 ovarian, 106%; in the assay with HS 578T breast, 125%; with NCI/ADR-RES ovarian, 135%.
For the compound `O=C1CCNC1`, the growth in the assay on SR leukemia was 106%; in the assay with RPMI-8226 leukemia, 102%; in the assay on OVCAR-8 ovarian it was 100%; in the assay with OVCAR-5 ovarian, 105%; in the assay with OVCAR-4 ovarian it was 97.8%; with SK-OV-3 ovarian, 107%. The growth in the assay with IGROV1 ovarian is 118%; in the assay with OVCAR-3 ovarian, 109%; in the assay with HS 578T breast it was 114%; with NCI/ADR-RES ovarian, 110%.
With `COC(=O)c1ccc2[nH]c(O)c(C(=Nc3ccc(N(C)C(=O)CN4CCN(C)CC4)cc3)c3ccc([N+](=O)[O-])cc3)c2c1`, the growth in the assay on SR leukemia is 5.48% (active); in the assay with RPMI-8226 leukemia, 31%; in the assay on OVCAR-8 ovarian, 37%; with OVCAR-5 ovarian, 94.3%; in the assay on OVCAR-4 ovarian it was 46.9%; in the assay on SK-OV-3 ovarian, 22.5%. Also, the growth was 19.1% in the assay with IGROV1 ovarian, 53.6% with OVCAR-3 ovarian, 27.6% in the assay on HS 578T breast and 104% with NCI/ADR-RES ovarian.
As for `CCCCCCCCCCCC(=O)OC(C)C(=O)Nc1ccccc1` (stereo not given), the growth was 86.1% in the assay with SR leukemia; 99.8% in the assay on RPMI-8226 leukemia; 95.4% in the assay on OVCAR-8 ovarian; 95.2% in the assay with OVCAR-5 ovarian; 105% with OVCAR-4 ovarian; 97.6% in the assay on SK-OV-3 ovarian. The growth with IGROV1 ovarian was 103%; in the assay with OVCAR-3 ovarian it was 102%; with HS 578T breast, 94.3%; with NCI/ADR-RES ovarian, 100%.
With `Cc1c(Cc2ccccc2)c(=O)oc2c(C)c(OCc3n[nH]c(=S)o3)ccc12`, the growth in the assay on SR leukemia was 5.04% (active); in the assay with RPMI-8226 leukemia, 56.6%; in the assay on OVCAR-8 ovarian, 30.6%; in the assay with OVCAR-5 ovarian, 89.9%; in the assay on OVCAR-4 ovarian it was 43.8%; in the assay with SK-OV-3 ovarian, 86.9%. In addition, the growth in the assay with IGROV1 ovarian was 67.3%; in the assay on OVCAR-3 ovarian, 74.5%; in the assay with HS 578T breast, 62.3%; with NCI/ADR-RES ovarian, 99.6%.
For the compound `CCN(CC)CCCNc1c2ccc(Cl)cc2nc2ccc(OC)cc12`, the growth in the assay with SR leukemia was -30.3% (active); in the assay with RPMI-8226 leukemia, -21.5% (active); in the assay on OVCAR-8 ovarian, 4.01% (active); in the assay with OVCAR-5 ovarian, 3.61% (active); in the assay with OVCAR-4 ovarian, -35.2% (active); in the assay with SK-OV-3 ovarian, 3.94% (active). For the same compound, the growth with IGROV1 ovarian was 6.62% (active); in the assay with OVCAR-3 ovarian it was -11.5% (active); with HS 578T breast it was 34.1%; with NCI/ADR-RES ovarian, 0.48% (active).
With `CCc1ccc(C(=Nc2ccc(N(C)C(=O)CN3CCN(C)CC3)cc2)c2c(O)[nH]c3ccc(C(=O)OC)cc23)cc1`, the growth was -27.7% (active) with SR leukemia; -46.9% (active) in the assay on RPMI-8226 leukemia; -34.5% (active) with OVCAR-8 ovarian; -58.1% (active) in the assay with OVCAR-5 ovarian; -61.3% (active) in the assay with OVCAR-4 ovarian; -61.5% (active) in the assay with SK-OV-3 ovarian. Moreover, the growth in the assay with IGROV1 ovarian is -65.4% (active); in the assay on OVCAR-3 ovarian it was -69.9% (active); in the assay with HS 578T breast, -48.7% (active); in the assay on NCI/ADR-RES ovarian it was 10.5%.
With `COc1ccc(OC)c(Cn2cc3c(c2)-c2oncc2CC3)c1`, the growth in the assay on SR leukemia was 22.7%; in the assay on RPMI-8226 leukemia it was 42.5%; with OVCAR-8 ovarian, 55.5%; with OVCAR-5 ovarian, 58.1%; with OVCAR-4 ovarian it was 69.1%; with SK-OV-3 ovarian it was 11.6%. The growth was 31.2% in the assay on IGROV1 ovarian, -4.75% (active) in the assay with OVCAR-3 ovarian, 19.2% in the assay on HS 578T breast and 1.37% (active) in the assay on NCI/ADR-RES ovarian.
With `Cc1nn(-c2ccccc2)c(N)c1N=C1NC(=O)/C(=C/c2ccc(Cl)cc2)S1`, the growth was 34.1% in the assay with SR leukemia; 49.5% in the assay with RPMI-8226 leukemia; 91.6% in the assay with OVCAR-8 ovarian; 86.6% with OVCAR-5 ovarian; 75.2% with OVCAR-4 ovarian; 88% in the assay with SK-OV-3 ovarian. Further, the growth in the assay with IGROV1 ovarian was 104%; in the assay with OVCAR-3 ovarian it was 68.8%; in the assay with HS 578T breast it was 93.1%; in the assay with NCI/ADR-RES ovarian, 92.2%.
On to `COc1ccc(-c2nnc(SCC(=O)Nc3ccc(C(=O)/C=C/c4cc(OC)c(OC)c(OC)c4)cc3)n2-c2ccccc2)cc1OC`, for which the growth with SR leukemia is 75% [100 µM]; in the assay on RPMI-8226 leukemia, 16.7% [100 µM]; in the assay on OVCAR-8 ovarian, 15.9% [100 µM]; with OVCAR-5 ovarian, 19.2% [100 µM]; in the assay with OVCAR-4 ovarian, -49% [100 µM] (active); in the assay with SK-OV-3 ovarian, -54.7% [100 µM] (active). For the same compound, the growth is -36.1% [100 µM] (active) in the assay with IGROV1 ovarian, -37% [100 µM] (active) with OVCAR-3 ovarian, 4.23% [100 µM] (active) with HS 578T breast and 46% [100 µM] with NCI/ADR-RES ovarian.
As to `CCn1cnc(C[C@H](NC(=O)[C@@H](NC(=O)Nc2cc(C(F)(F)F)cc(C(F)(F)F)c2)C(C)C)C(=O)OC)c1`, the growth in the assay with SR leukemia is -35.5% [100 µM] (active); with RPMI-8226 leukemia, -52.4% [100 µM] (active); with OVCAR-8 ovarian it was -81.6% [100 µM] (active); with OVCAR-5 ovarian it was -94.9% [100 µM] (active); with OVCAR-4 ovarian, -96.2% [100 µM] (active); in the assay on SK-OV-3 ovarian it was -100% [100 µM] (active). For the same compound, the growth in the assay with IGROV1 ovarian was -71.5% [100 µM] (active); with OVCAR-3 ovarian, -89.5% [100 µM] (active); with HS 578T breast it was 7.39% [100 µM] (active); in the assay on NCI/ADR-RES ovarian it was 0.865% [100 µM] (active).
As to `COc1cc(OC)c2c(=O)cc(-c3ccccc3)oc2c1`, the growth is 31.3% with SR leukemia; 77.6% with RPMI-8226 leukemia; 103% in the assay with OVCAR-8 ovarian; 93.7% in the assay with OVCAR-5 ovarian; 105% with OVCAR-4 ovarian; 105% with SK-OV-3 ovarian. The growth with IGROV1 ovarian is 7.82% (active); with OVCAR-3 ovarian, 104%; in the assay with HS 578T breast, 113%; in the assay on NCI/ADR-RES ovarian, 109%.
As to `Cc1ccc2c(O)c(O)cc(NC(C)CCCN)c2n1` (stereo not given), the growth with SR leukemia is 89.5%; with RPMI-8226 leukemia, 75%; in the assay on OVCAR-8 ovarian, 30.7%; in the assay on OVCAR-5 ovarian, 87.4%; in the assay with OVCAR-4 ovarian it was 6.99% (active); in the assay on SK-OV-3 ovarian, 102%. The growth in the assay on IGROV1 ovarian was 86.3%; with OVCAR-3 ovarian, 10.8%; with HS 578T breast it was 80.8%; in the assay with NCI/ADR-RES ovarian, 91.3%.
`O=C1C(=O)c2ccccc2C(O)=C1CCCc1ccc(Oc2ccccc2)cc1`: the growth in the assay on SR leukemia was 94.5%; with RPMI-8226 leukemia it was 22.3%; in the assay on OVCAR-8 ovarian, 72.7%; with OVCAR-5 ovarian it was 110%; in the assay on OVCAR-4 ovarian, 59.6%; in the assay on SK-OV-3 ovarian, 74.7%. Besides, the growth was 34.7% in the assay with IGROV1 ovarian, 49.4% in the assay with OVCAR-3 ovarian, 95.7% with HS 578T breast and 91.6% in the assay on NCI/ADR-RES ovarian.
As to `C#CCCCCCCC[C@@H]1OC(=O)[C@H]([C@@H](C)CC)NC(=O)[C@@H]([C@@H](C)CC)NC(=O)CC(=O)[C@@H]1C`, the growth was 91.2% in the assay with SR leukemia; 93.8% in the assay with RPMI-8226 leukemia; 99.8% with OVCAR-8 ovarian; 88% with OVCAR-5 ovarian; 99.3% with OVCAR-4 ovarian; 102% in the assay with SK-OV-3 ovarian. Moreover, the growth with IGROV1 ovarian is 89.1%; with OVCAR-3 ovarian, 103%; in the assay with HS 578T breast, 84.6%; in the assay with NCI/ADR-RES ovarian it was 99.2%.
In the case of `NCCCOc1cc(Cl)ccc1NC(=O)c1cc2ccccc2cc1OCCCN`, the growth is -38.9% (active) in the assay with SR leukemia; -43.9% (active) with RPMI-8226 leukemia; -73.3% (active) with OVCAR-8 ovarian; -72.3% (active) with OVCAR-5 ovarian; -70.6% (active) in the assay on OVCAR-4 ovarian; -42.4% (active) in the assay on SK-OV-3 ovarian. In addition, the growth in the assay on IGROV1 ovarian was -43.5% (active); in the assay with OVCAR-3 ovarian, -86.9% (active); in the assay on HS 578T breast it was -56.4% (active); in the assay with NCI/ADR-RES ovarian, 57.2%.
With `COc1ccc(Cn2cc3c(c2)-c2oncc2CC3)cc1OC`, the growth was 16.8% with SR leukemia; 35.1% in the assay with RPMI-8226 leukemia; 24.5% in the assay with OVCAR-8 ovarian; 40.3% in the assay with OVCAR-5 ovarian; 43.4% in the assay on OVCAR-4 ovarian; -12.4% (active) with SK-OV-3 ovarian. For the same compound, the growth with IGROV1 ovarian was 17.6%; with OVCAR-3 ovarian it was -27.4% (active); in the assay with HS 578T breast, 2.04% (active); in the assay on NCI/ADR-RES ovarian it was 1.63% (active).
`COc1cc2c(c3c1c(=O)c1cccc(F)c1n3C)C=CC(C)(C)O2`: the growth in the assay on SR leukemia was 48.8%; in the assay with RPMI-8226 leukemia, 64.7%; in the assay on OVCAR-8 ovarian it was 85.2%; in the assay on OVCAR-5 ovarian, 101%; in the assay on OVCAR-4 ovarian, 101%; in the assay with SK-OV-3 ovarian, 110%. In addition, the growth in the assay on IGROV1 ovarian is 75.4%; in the assay on OVCAR-3 ovarian, 117%; with HS 578T breast, 101%; with NCI/ADR-RES ovarian, 83.9%.
